# A number with no mark means an inactive call. Calls of active or inactive are those of the source. The call rests on the fitted dose curve; in most records, active means well fitted curve in the direction sought with a large enough effect in the repeat runs; inconclusive means weak or mixed curves; inactive means flat fitted curve, though single readings scatter.
# Test: qHTS assay to test for compound auto fluorescence at 535 nm (green) in HepG2 cell free culture (AID 720686)
# Details: Cell-free medium, green autofluorescence 485/535 nm; series mostly up to 91.3 µM
# On the % scale 0 is the no-effect control and ±100 the full control effect.
Compound,outcome,"fluorescence, % of fluorescein control"
CCc1ccccc1N,inactive,
Cc1cccc(C)c1NC1=NCCCS1,inactive,
C[CH2][Hg][S]c1ccccc1C(=O)O,inactive,
CC1(C)[C@H](C(=O)O[C@H](C#N)c2cccc(Oc3ccccc3)c2)[C@@H]1C=C(Br)Br,inactive,
[Cl-].[Cl-].[Hg+2],inactive,
CN1C(=O)CN=C(c2ccccc2)c2cc([N+](=O)[O-])ccc21,inactive,
C=CCN1C[C@H](C)N([C@H](c2ccc(C(=O)N(CC)CC)cc2)c2cccc(OC)c2)C[C@H]1C,inactive,
COc1ccc(C(=O)c2c(C)n(CCN3CCOCC3)c3ccccc23)cc1,inactive,
O=CC=O,inactive,
C=C(C)C(=O)OCCCCOC(=O)C(=C)C,inactive,
CCCCCBr,inactive,
CC(C)[C@@H](C(=O)O[C@@H](C#N)c1cccc(Oc2ccccc2)c1)c1ccc(Cl)cc1,inactive,
Nc1ccccc1C(=O)OCCc1ccccc1,inactive,
O=C(O)C(O)C(O)C(=O)O (stereo not given),inactive,
CC(C)(C)N(NC(=O)c1ccc(Cl)cc1)C(=O)c1ccccc1,inactive,
COP(=O)(OC)OC(Br)C(Cl)(Cl)Br (stereo not given),inactive,
Cc1ncc(C[n+]2csc(CCO)c2C)c(N)n1,inactive,
Nc1ccc2c(c1)Cc1ccccc1-2,inactive,
CCC(C)(C)O,inactive,

Compound,outcome,"fluorescence, % of fluorescein control"
CCC1(CCC(C)C)C(=O)NC(=O)NC1=O,inactive,
CN1CC[C@]23c4c5ccc(O)c4O[C@H]2[C@@H](O)C=C[C@H]3[C@H]1C5,inactive,
NP(N)(=O)NC(=O)c1ccc(F)cc1,inactive,
CN(C)c1ccc(N=O)cc1,inactive,
C[Si](Cn1cncn1)(c1ccc(F)cc1)c1ccc(F)cc1,inactive,
O=C1NC(=O)C(=O)C(=O)N1,inactive,
CC(=O)NNc1ccccc1,inactive,
Clc1ccccc1,inactive,
NNCCO,inactive,
CCOP(=S)(OCC)Oc1ccc(S(C)=O)cc1 (stereo not given),inactive,
O=C(NC(=O)c1cc(F)c(F)cc1Cl)Nc1cc(F)ccc1N1CCC(C(=O)O)CC1,inactive,
C[C@]12C=CC3=C4CCC(=O)C=C4CC[C@H]3[C@@H]1CC[C@@H]2O,inactive,
Nc1c(Br)cc(Br)c2c1C(=O)c1ccccc1C2=O,,-0.0249% [at 18.6 µM]
O=C(O)CCCOc1ccc(Cl)cc1Cl,inactive,
CC(C)c1ccc(NC(=O)N(C)C)cc1,inactive,
CC(=O)OC(c1ccccc1)C(Cl)(Cl)Cl (stereo not given),inactive,
c1ccc2sc(SNC3CCCCC3)nc2c1,inactive,
NCCc1cc(O)c(O)cc1O,inactive,
O=[N+]([O-])c1cc(Cl)c(Cl)cc1Cl,inactive,

# Test: qHTS assay to test for compound auto fluorescence at 460 nm (blue) in HepG2 cells (AID 720687)
# Details: autofluorescence 405/460 nm, 1 h; series mostly up to 91.3 µM
# Outline: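 Cells (2,000/well in MEM with 10% FBS) attached overnight at 37 C, then were exposed to compound or DMSO for 1 hr at 37 C, 5% CO2. Fluorescence read at Ex/Em 405/460 nm, expressed as triamterene-equivalent signal.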
Compound,outcome,"fluorescence, % of fluorescent control"
CCc1ccccc1N,inactive,
Cc1cccc(C)c1NC1=NCCCS1,inactive,
C[CH2][Hg][S]c1ccccc1C(=O)O,inactive,
CC1(C)[C@H](C(=O)O[C@H](C#N)c2cccc(Oc3ccccc3)c2)[C@@H]1C=C(Br)Br,inactive,
[Cl-].[Cl-].[Hg+2],inactive,
CN1C(=O)CN=C(c2ccccc2)c2cc([N+](=O)[O-])ccc21,inactive,
C=CCN1C[C@H](C)N([C@H](c2ccc(C(=O)N(CC)CC)cc2)c2cccc(OC)c2)C[C@H]1C,inactive,
COc1ccc(C(=O)c2c(C)n(CCN3CCOCC3)c3ccccc23)cc1,inactive,
O=CC=O,inactive,
C=C(C)C(=O)OCCCCOC(=O)C(=C)C,inactive,
CCCCCBr,inactive,
CC(C)[C@@H](C(=O)O[C@@H](C#N)c1cccc(Oc2ccccc2)c1)c1ccc(Cl)cc1,inactive,
Nc1ccccc1C(=O)OCCc1ccccc1,inactive,
O=C(O)C(O)C(O)C(=O)O (stereo not given),inactive,
CC(C)(C)N(NC(=O)c1ccc(Cl)cc1)C(=O)c1ccccc1,inactive,
COP(=O)(OC)OC(Br)C(Cl)(Cl)Br (stereo not given),inactive,
Cc1ncc(C[n+]2csc(CCO)c2C)c(N)n1,inactive,
Nc1ccc2c(c1)Cc1ccccc1-2,inactive,
CCC(C)(C)O,inactive,

Compound,outcome,"fluorescence, % of fluorescent control"
CCC1(CCC(C)C)C(=O)NC(=O)NC1=O,inactive,
CN1CC[C@]23c4c5ccc(O)c4O[C@H]2[C@@H](O)C=C[C@H]3[C@H]1C5,inactive,
NP(N)(=O)NC(=O)c1ccc(F)cc1,inactive,
CN(C)c1ccc(N=O)cc1,inactive,
C[Si](Cn1cncn1)(c1ccc(F)cc1)c1ccc(F)cc1,inactive,
O=C1NC(=O)C(=O)C(=O)N1,inactive,
CC(=O)NNc1ccccc1,inactive,
Clc1ccccc1,inactive,
NNCCO,inactive,
CCOP(=S)(OCC)Oc1ccc(S(C)=O)cc1 (stereo not given),inactive,
O=C(NC(=O)c1cc(F)c(F)cc1Cl)Nc1cc(F)ccc1N1CCC(C(=O)O)CC1,inactive,
Nc1c(Br)cc(Br)c2c1C(=O)c1ccccc1C2=O,,-0.122% [at 18.6 µM]
O=C(O)CCCOc1ccc(Cl)cc1Cl,inactive,
CC(C)c1ccc(NC(=O)N(C)C)cc1,inactive,
CC(=O)OC(c1ccccc1)C(Cl)(Cl)Cl (stereo not given),inactive,
c1ccc2sc(SNC3CCCCC3)nc2c1,inactive,
NCCc1cc(O)c(O)cc1O,inactive,
O=[N+]([O-])c1cc(Cl)c(Cl)cc1Cl,inactive,

# Source: PubChem BioAssay (Tox21)
